Test results from PubChem BioAssay (NCATS).
A number with no mark means an inactive call. Records with an inconclusive call do not appear. Active and inactive are the calls of the source. Unless noted, calls come from the whole dose curve; as a rule, active = well fitted curve in the direction sought with a large enough effect; inconclusive = small, poorly fitted or top-dose-only effect, or another doubt; inactive = no such curve, though single readings can be large; an effect the other way counts as inactive or inconclusive. Where a SMILES comes first, the peptide text is derived from it.

How the values were obtained:
[1] = target: Cytochrome P450 1A2 (Homo sapiens) (UniProt P05177); assay: p450-cyp1a2 (AID 410; calls by dose curve; note: potency is the fitted concentration of half-maximal effect)
Summary of the method: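 Luminescent readout of luciferin formed from Luciferin-ME by human CYP1A2; data normalized against complete inhibition by 57 uM furafylline. Enzyme 20nM, substrate 100uM at Km, 100mM KPO4 buffer, 60 min reaction at room temperature.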

[2] = target: Glucocorticoid receptor (Homo sapiens) (UniProt P04150); assay: GR-GFP Redistribution (AID 450;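 active = compounds whose dose series gives a full or clear partial fitted curve of increased nuclear translocation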; note: potency is the fitted concentration of half-maximal effect)
[3] = target: Glucocorticoid receptor (Homo sapiens) (UniProt P04150); assay: GR-EFC Redistribution (AID 451; calls by dose curve; note: potency is the fitted concentration of half-maximal effect); conditions: CHO-K1 GR-EFC translocation, beta-gal luminescence, 2 h
Summary of the method: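 CHO-K1 cells stably expressing nuclear-localized β-gal enzyme acceptor and GR fused C-terminally to the enzyme donor fragment; ligand-driven nuclear translocation restores β-gal by complementation. Compounds titrated up to 46 uM final, 2 h at 37 °C; luminescence read.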

[4] = target: Mitogen-activated protein kinase 10 (Mus musculus) (UniProt Q61831); assay: JNK3 AlphaScreen Assay (AID 530; active = well fitted curve in either direction with a large enough effect, not every such curve was filed as active;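 note: kinase came from lysate of stimulated human HepG2 cells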; note: potency is the fitted concentration of half-maximal effect)
Summary of the method: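 Inhibitors reduce antibody binding to phosphorylated biotin-cJun, lowering AlphaScreen luminescence. Lysates from HepG2 cells pre-activated by IL-1beta plus TNF-alpha supplied JNK3; compounds were titrated.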

[5] = target: 3',5'-cyclic-AMP phosphodiesterase 4B (Homo sapiens) (UniProt Q07343); assay: qHTS Assay for Inhibitors of PDE-IV (AID 607; active = well fitted activation curve with a large enough effect in the main read-out, with a control signal flat, not every such curve was filed as active)
Summary of the method: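 Live HEK293 cells with a modified cyclic nucleotide-gated (CNG) channel report intracellular cAMP via membrane-potential dye fluorescence (ex 535/em 590 nm). Endogenous PDE-IV was targeted. Compounds were tested at up to 22.9 uM final; RO 20-1724 100 uM served as control.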

[6] = target: Cytochrome P450 2C9 (Homo sapiens) (UniProt P11712); assay: qHTS Assay for Inhibitors and Substrates of Cytochrome P450 2C9 (AID 883); note: nearly all actives have a fitted effect of over 60% in size; note: potency is the fitted concentration of half-maximal effect
Summary of the method: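 A luminogenic readout tracked human CYP2C9 (10nM) converting deoxyluciferin (100uM, at KM) in 25mM KPO4 during 60 min at 37C with regenerated NADPH. Values normalized to 57uM sulphaphenazole as complete inhibition.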

[7] = target: DNA dC->dU-editing enzyme APOBEC-3G (Homo sapiens) (UniProt Q9HC16); assay: qHTS for inhibitors of Vif-A3G interactions: Validation (AID 588379)
Summary of the method: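 HeLa cells stably expressing Vif and A3G-eYFP, 700 cells/well, incubated overnight at 37 deg C, then exposed to compound overnight at 37 deg C. Inhibition of Vif-mediated degradation read as increased yellow fluorescence (Ex 488/Em 500-530) by laser-scanning cytometry.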

[8] = target: Cytochrome P450 3A4 (Homo sapiens) (UniProt P08684); assay: qHTS Assay for Inhibitors and Substrates of Cytochrome P450 3A4 (AID 884); note: nearly all actives have a fitted effect of over 50% in size; note: potency is the fitted concentration of half-maximal effect
Summary of the method: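 20 nM human CYP3A4 with 25 uM Luciferin-PPXE (at KM) in 200 mM KPO4, preincubated 10 min with compound; NADPH regeneration started a 60 min RT reaction. Luciferin detected by luminescence, normalized to 57 uM ketoconazole as full inhibition.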

[9] = target: Cytochrome P450 2D6 (Homo sapiens) (UniProt P10635); assay: qHTS Assay for Inhibitors and Substrates of Cytochrome P450 2D6 (AID 891); note: nearly all actives have a fitted effect of over 60% in size; note: potency is the fitted concentration of half-maximal effect
Summary of the method: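 Human CYP2D6 (5 nM) with 30 uM Luciferin-ME EGE (at Km) in 100 mM KPO4, compound preincubated 10 min, then NADPH regeneration system for 60 min at room temperature. Luciferin read by luminescence; normalized to 1.43 uM quinidine.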

[10] = target: Cytochrome P450 2C19 (Homo sapiens) (UniProt P33261); assay: qHTS Assay for Inhibitors and Substrates of Cytochrome P450 2C19 (AID 899); note: nearly all actives have a fitted effect of over 60% in size; note: potency is the fitted concentration of half-maximal effect
Summary of the method: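 NADPH-dependent conversion of Luciferin-H EGE (10uM, at KM) by 5nM enzyme in 50mM KPO4, 60 min at 37C following 10 min compound preincubation. Stopped with luciferin detection buffer; luminescence read after 20 min.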

[11] = target: Cytochrome P450 3A4 (Homo sapiens) (UniProt P08684); assay: qHTS Assay for Activators of Cytochrome P450 3A4 (AID 885); note: nearly all actives have a fitted effect of over 65% in size
Summary of the method: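 Quantitative HTS format: compounds preincubated with 20nM human CYP3A4 and Luciferin-PPXE substrate at KM, reaction started by NADPH regeneration, stopped after 60 min, luciferase luminescence read 20 min later.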

[12] = target: Ubiquitin carboxyl-terminal hydrolase 1 (Homo sapiens) (UniProt O94782); assay: Inhibitors of USP1/UAF1: Pilot qHTS (AID 504865);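 note: rhodamine fluorescence freed from ubiquitin-rhodamine substrate followed over time; top concentration of the series differs between compounds; nearly all actives have a fitted effect of over 35% in size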
Summary of the method: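 Enzyme-free wells gave the negative control, while test wells held 1nM USP1/UAF1 preincubated with compound for 15 min at room temperature. Ub-Rho at 150nM final started the reaction, and fluorescence at 480/540 nm was recorded kinetically.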

Chain of Cytochrome P450 2D6 (Homo sapiens) (P10635 whole entry, looked up): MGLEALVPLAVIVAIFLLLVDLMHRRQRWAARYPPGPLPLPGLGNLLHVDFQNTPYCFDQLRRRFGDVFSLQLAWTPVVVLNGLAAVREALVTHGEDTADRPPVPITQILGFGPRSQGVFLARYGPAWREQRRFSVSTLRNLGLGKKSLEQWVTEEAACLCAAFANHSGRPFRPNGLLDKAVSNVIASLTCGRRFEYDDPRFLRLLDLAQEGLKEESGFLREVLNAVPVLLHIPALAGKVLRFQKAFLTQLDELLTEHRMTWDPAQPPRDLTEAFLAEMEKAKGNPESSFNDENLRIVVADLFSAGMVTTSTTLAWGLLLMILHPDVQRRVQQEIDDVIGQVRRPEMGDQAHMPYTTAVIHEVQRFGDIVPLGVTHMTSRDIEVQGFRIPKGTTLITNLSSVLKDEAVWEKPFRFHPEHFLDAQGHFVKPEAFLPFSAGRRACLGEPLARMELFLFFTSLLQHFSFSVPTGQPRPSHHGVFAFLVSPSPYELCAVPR
Chain of Glucocorticoid receptor (Homo sapiens) (P04150 whole entry, looked up, the tested form may be a part): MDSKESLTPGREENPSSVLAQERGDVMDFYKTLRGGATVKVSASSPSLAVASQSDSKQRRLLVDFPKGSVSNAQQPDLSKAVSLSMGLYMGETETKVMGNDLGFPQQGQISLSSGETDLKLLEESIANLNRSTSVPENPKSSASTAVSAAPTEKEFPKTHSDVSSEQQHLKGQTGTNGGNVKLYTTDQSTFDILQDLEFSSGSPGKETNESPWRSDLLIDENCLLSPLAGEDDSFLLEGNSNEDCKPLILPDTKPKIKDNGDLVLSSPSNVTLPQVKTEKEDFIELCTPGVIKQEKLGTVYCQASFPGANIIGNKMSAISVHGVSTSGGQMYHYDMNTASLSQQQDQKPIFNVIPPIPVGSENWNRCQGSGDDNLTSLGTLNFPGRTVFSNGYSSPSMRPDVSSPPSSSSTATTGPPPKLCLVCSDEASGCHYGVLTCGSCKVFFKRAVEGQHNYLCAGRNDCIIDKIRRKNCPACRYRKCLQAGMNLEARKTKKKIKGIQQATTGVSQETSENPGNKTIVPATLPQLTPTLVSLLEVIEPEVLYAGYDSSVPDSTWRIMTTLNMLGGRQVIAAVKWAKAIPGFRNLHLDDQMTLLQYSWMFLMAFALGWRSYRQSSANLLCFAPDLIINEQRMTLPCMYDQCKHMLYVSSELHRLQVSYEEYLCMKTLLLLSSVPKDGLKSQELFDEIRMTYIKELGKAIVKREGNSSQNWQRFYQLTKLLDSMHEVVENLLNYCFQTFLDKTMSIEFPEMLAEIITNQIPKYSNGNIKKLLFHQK
Chain of Cytochrome P450 1A2 (Homo sapiens) (P05177 whole entry, looked up): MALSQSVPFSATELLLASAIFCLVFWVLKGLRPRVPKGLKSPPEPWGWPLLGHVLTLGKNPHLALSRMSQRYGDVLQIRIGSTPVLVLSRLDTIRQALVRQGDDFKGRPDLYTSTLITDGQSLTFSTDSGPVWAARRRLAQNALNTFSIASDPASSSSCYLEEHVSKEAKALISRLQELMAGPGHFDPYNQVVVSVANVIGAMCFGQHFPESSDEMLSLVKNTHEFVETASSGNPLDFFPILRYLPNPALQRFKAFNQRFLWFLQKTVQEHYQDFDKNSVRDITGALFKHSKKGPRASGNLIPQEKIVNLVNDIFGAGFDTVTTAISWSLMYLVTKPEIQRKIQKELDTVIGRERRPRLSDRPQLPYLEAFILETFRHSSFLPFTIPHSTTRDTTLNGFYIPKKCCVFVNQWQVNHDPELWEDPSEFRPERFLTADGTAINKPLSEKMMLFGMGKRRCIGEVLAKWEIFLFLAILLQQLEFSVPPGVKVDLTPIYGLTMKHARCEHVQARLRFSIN
Chain of 3',5'-cyclic-AMP phosphodiesterase 4B (Homo sapiens) (Q07343 whole entry, looked up): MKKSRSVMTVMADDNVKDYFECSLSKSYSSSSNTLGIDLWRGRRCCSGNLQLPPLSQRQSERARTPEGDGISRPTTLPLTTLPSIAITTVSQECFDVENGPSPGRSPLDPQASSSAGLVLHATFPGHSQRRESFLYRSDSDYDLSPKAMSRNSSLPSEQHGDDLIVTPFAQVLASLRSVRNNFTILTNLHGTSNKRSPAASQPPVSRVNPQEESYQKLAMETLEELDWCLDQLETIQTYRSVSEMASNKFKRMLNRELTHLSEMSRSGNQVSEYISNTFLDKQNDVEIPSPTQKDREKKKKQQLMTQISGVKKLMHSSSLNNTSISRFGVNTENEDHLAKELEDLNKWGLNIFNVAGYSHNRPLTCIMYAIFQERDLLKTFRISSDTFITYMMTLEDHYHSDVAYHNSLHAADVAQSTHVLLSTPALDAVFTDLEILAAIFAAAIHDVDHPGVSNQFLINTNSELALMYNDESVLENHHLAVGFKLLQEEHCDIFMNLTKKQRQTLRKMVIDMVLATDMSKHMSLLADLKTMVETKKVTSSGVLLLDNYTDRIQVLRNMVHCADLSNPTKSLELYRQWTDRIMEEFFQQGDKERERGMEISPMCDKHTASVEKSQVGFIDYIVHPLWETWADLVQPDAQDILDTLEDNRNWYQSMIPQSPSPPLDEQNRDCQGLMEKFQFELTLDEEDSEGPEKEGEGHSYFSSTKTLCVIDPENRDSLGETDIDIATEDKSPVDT
Chain of Cytochrome P450 2C9 (Homo sapiens) (P11712 whole entry, looked up): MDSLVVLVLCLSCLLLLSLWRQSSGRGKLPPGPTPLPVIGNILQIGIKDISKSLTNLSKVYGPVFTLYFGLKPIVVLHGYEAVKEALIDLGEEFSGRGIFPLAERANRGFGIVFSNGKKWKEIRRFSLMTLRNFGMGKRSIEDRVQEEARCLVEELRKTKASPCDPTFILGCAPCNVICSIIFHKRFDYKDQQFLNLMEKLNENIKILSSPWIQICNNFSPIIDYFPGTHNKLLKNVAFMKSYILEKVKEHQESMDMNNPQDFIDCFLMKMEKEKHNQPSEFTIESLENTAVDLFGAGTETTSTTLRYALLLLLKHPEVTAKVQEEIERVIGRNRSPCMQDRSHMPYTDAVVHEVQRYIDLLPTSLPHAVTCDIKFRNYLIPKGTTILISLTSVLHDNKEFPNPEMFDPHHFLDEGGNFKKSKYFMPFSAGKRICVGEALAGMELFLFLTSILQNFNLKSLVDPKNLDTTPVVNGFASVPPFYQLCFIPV
Chain of Cytochrome P450 2C19 (Homo sapiens) (P33261 whole entry, looked up): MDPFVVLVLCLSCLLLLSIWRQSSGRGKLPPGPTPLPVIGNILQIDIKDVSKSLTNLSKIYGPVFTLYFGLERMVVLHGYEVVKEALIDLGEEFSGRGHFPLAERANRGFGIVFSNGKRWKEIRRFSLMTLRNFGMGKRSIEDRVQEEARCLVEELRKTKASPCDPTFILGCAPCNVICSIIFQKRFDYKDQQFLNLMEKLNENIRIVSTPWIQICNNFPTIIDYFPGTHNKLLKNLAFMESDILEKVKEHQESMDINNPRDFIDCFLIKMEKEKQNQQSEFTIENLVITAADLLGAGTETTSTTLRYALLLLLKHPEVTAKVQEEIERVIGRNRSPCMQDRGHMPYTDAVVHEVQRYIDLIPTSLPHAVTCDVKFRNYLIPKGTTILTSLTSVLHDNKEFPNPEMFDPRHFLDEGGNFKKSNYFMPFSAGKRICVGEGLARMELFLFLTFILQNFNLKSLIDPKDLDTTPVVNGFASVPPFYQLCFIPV
Chain of DNA dC->dU-editing enzyme APOBEC-3G (Homo sapiens) (Q9HC16 whole entry, looked up): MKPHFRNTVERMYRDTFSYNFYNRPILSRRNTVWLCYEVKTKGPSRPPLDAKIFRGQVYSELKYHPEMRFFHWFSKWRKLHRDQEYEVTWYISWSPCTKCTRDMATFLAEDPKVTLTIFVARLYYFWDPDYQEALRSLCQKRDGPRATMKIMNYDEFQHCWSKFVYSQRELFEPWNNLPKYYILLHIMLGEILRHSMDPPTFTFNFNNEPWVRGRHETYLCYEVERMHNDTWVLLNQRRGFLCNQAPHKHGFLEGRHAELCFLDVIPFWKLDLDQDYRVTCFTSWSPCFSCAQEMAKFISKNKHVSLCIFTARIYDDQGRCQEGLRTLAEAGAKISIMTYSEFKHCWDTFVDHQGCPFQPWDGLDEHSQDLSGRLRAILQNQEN
Chain of Cytochrome P450 3A4 (Homo sapiens) (P08684 whole entry, looked up): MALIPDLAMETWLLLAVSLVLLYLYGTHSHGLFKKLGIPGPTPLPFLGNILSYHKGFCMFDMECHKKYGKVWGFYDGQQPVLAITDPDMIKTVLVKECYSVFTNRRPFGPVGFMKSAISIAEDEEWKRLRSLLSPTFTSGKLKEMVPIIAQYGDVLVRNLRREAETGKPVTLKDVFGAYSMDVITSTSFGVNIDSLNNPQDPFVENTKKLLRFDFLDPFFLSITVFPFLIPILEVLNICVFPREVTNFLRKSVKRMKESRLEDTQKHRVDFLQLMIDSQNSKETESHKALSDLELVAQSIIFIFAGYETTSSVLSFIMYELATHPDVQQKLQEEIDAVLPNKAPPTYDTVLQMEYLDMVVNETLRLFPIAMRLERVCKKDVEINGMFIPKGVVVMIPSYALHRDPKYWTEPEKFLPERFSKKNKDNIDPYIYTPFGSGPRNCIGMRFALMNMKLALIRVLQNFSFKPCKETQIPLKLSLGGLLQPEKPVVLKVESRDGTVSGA

| Structure (SMILES) | Potency [1] | Potency [2] | Potency [3] | Potency [4] | Potency [5] | Potency [6] | outcome [7] | Potency [8] | Potency [9] | Potency [10] | Potency [11] | Potency [12] |
| --- | --- | --- | --- | --- | --- | --- | --- | --- | --- | --- | --- | --- |
| O=C(CCc1ccc(O)cc1)c1c(O)cc(O)cc1O[C@@H]1O[C@@H](CO)[C@@H](O)[C@@H](O)[C@H]1O | inactive | > 46 µM | > 46 µM | inactive | inactive | 31.6 µM (active) |  |  |  |  |  |  |
| CCCc1c(OCCCOc2ccc(OCC(=O)O)cc2)ccc(CC=O)c1O | 31.6 µM (active) | > 46 µM | > 46 µM | inactive | inactive |  | inactive |  |  |  |  |  |
| COc1cc2c(cc1OC)C(=O)N(C)CC2 | 2 µM (active) | > 46 µM | > 46 µM | inactive |  | inactive | inactive | inactive | inactive | inactive |  |  |
| CC1=CC(=O)CC(C)(C)[C@@]1(O)/C=C\C(C)=C\C(=O)O | inactive | > 46 µM | > 46 µM | inactive | inactive | inactive |  |  | inactive | inactive |  |  |
| C=CC1=C(C)C2=Cc3c(C=C)c(C)c4[n]3[Sn+2][n]3c(c(C)c(CCC(=O)O)c3=CC3=NC(=C4)C(C)=C3CCC(=O)O)=CC1=N2 | 39.8 µM (active) | > 46 µM | > 46 µM | 1 µM [activator] (active) |  |  | inactive |  | 1.26 µM (active) |  |  |  |
| C[C@@H]1C(=O)O[C@@H]2C[C@@]34[C@H]5C[C@@H](C(C)(C)C)[C@@]36[C@@H](OC(=O)[C@@H]6O)O[C@]4(C(=O)O5)[C@@]12O | inactive | > 46 µM | > 46 µM | inactive |  |  |  |  |  |  |  |  |
| O=c1cc(-c2ccc(O)cc2O)oc2ccccc12 | 1.26 µM (active) | > 46 µM | > 46 µM | inactive | inactive | 5.01 µM (active) | inactive |  | inactive |  | inactive |  |
| O=c1cc(-c2cccc(O)c2O)oc2ccccc12 | 1 µM (active) | > 46 µM | > 46 µM | 3.98 µM (active) | inactive | 12.6 µM (active) | inactive |  |  |  | inactive |  |
| CN(CCc1ccc(Cl)c(Cl)c1)CCN1CCCCCC1 | 31.6 µM (active) | > 46 µM | > 46 µM | inactive |  |  | inactive |  | 0.126 µM (active) |  | inactive | inactive |
| COc1ccc2oc(-c3ccccc3)c(OC)c(=O)c2c1 | 0.501 µM (active) | > 46 µM | > 46 µM | inactive | inactive | 25.1 µM (active) | inactive |  |  |  | inactive |  |
| C=C1CC[C@@H](O)C/C1=C/C=C1\CCC[C@]2(C)[C@@H]1CC[C@H]2[C@@H](C)CCCC(C)C | inactive | > 46 µM | > 46 µM | inactive | inactive | inactive |  |  | inactive | inactive |  |  |
| COc1ccc2oc(-c3ccc(O)cc3)cc(=O)c2c1 | 0.316 µM (active) | > 46 µM | > 46 µM |  | inactive | 2.51 µM (active) | inactive | 3.98 µM (active) | 25.1 µM (active) |  | inactive |  |
| O=C1C=CC2=C3c4cc(O)c(O)cc4C[C@@]3(O)COC2=C1O | 39.8 µM (active) | > 46 µM | > 46 µM | 0.501 µM (active) |  | 3.98 µM (active) |  |  | 25.1 µM (active) | 6.31 µM (active) |  |  |
| N[C@@H](Cc1c[nH]c2ccccc12)C(=O)NCC(=O)O (H-Trp-Gly-OH) | inactive | > 46 µM | > 46 µM | inactive | inactive | inactive |  |  | inactive | inactive |  |  |
| CC1(C)CCC[C@@]2(C)[C@@H]1CC[C@]1(C)OC(=O)C[C@@H]21 | inactive | > 46 µM | > 46 µM | inactive |  |  |  |  |  | 15.8 µM (active) |  |  |
